Of roughly 7,900 targets only a part is listed; those with a hit were picked by preference. About 0.6% of all pairs of compound and target were hits.
The targets below were run with CC(C)C[C@@H](C=O)NC(=O)[C@H](CC(C)C)NC(=O)[C@H](CC(C)C)NC(=O)OCc1ccccc1 (assay: log2 fold change, soluble protein after heating vs DMSO (PISA); higher = thermal stabilisation; K562 cells, 10 uM, 30 min; active = over 0.2 and 3.5 SD of the protein, either way, in both replicates (recomputed)).
In short: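 Soluble protein was quantified by TMTpro 16plex LC-MS/MS after channel sums were equalised. It was obtained as the supernatant after 21,000xg for 90 min from pooled aliquots of K562 cells (2×10^6 cells/mL, 10 μM compound, 30 min) heated for 3 min across 48°C-58°C and extracted in PBS with 0.5% NP-40 at 4°C. Thermal stability values are relative to control samples and come from duplicates. They are given as log2 fold changes.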
Sequence of UniProt Q15418 (Q15418 whole entry, looked up): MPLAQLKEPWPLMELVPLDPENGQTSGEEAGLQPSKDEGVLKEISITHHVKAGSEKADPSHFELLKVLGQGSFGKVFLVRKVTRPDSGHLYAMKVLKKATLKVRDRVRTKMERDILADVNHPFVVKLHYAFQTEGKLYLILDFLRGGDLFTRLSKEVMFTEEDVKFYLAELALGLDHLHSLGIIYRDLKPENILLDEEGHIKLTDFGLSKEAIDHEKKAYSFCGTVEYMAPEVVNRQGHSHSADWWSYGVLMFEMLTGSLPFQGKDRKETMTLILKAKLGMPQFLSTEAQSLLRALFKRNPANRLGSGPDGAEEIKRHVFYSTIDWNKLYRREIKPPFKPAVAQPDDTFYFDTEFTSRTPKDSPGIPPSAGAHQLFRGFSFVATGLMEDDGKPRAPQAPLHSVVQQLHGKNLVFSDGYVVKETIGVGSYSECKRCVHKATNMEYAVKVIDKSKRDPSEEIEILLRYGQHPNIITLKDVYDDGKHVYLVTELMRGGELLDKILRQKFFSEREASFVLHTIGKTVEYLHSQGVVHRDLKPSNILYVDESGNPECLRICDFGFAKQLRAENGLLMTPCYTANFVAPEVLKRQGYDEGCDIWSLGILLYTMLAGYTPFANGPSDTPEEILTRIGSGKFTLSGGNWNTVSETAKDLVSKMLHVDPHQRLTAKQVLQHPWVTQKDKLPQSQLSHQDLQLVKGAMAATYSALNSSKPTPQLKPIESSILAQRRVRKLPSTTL
Sequence of UniProt Q8TBN0 (Q8TBN0 whole entry, looked up): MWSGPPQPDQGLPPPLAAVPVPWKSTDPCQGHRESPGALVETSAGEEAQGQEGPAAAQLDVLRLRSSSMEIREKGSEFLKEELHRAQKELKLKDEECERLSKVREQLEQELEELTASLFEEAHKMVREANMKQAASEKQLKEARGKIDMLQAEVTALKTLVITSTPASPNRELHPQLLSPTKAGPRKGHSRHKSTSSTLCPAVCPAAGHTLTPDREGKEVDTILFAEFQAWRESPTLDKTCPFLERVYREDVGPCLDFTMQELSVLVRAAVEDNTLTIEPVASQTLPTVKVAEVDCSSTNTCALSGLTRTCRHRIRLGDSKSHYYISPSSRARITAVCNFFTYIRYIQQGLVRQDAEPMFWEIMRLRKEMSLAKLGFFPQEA
Sequence of UniProt Q92878 (Q92878 whole entry, looked up): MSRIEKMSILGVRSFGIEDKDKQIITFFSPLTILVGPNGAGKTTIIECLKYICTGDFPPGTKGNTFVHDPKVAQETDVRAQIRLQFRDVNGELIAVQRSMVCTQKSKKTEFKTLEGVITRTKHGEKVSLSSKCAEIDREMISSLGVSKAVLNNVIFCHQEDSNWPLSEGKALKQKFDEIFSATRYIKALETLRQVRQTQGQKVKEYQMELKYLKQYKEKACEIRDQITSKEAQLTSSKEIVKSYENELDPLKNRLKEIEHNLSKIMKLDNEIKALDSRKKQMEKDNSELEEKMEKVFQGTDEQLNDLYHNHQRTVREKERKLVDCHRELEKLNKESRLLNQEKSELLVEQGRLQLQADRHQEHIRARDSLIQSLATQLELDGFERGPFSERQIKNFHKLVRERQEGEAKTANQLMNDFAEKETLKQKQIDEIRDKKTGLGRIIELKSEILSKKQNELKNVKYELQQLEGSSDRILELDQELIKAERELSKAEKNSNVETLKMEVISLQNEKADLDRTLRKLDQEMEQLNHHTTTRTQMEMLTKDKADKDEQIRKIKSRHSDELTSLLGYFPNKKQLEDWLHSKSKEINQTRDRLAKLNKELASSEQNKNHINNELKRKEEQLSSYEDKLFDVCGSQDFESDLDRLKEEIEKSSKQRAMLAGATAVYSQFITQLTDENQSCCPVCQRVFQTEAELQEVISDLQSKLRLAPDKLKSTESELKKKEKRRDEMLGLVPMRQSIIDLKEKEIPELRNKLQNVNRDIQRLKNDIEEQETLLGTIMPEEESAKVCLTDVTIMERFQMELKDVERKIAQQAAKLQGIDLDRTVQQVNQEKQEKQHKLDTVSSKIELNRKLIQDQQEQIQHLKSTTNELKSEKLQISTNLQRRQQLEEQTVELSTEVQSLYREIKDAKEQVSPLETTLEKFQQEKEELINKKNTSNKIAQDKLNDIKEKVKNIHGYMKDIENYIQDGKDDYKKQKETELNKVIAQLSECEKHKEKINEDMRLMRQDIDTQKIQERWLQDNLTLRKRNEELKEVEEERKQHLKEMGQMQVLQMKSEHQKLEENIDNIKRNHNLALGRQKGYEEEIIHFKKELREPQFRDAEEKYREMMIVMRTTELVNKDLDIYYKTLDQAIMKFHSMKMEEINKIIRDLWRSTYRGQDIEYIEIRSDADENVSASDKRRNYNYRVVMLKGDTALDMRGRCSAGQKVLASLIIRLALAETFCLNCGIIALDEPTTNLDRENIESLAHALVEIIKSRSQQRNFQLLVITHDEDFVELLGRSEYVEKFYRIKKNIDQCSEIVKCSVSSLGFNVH
Sequence of UniProt Q9NR46 (Q9NR46 whole entry, looked up): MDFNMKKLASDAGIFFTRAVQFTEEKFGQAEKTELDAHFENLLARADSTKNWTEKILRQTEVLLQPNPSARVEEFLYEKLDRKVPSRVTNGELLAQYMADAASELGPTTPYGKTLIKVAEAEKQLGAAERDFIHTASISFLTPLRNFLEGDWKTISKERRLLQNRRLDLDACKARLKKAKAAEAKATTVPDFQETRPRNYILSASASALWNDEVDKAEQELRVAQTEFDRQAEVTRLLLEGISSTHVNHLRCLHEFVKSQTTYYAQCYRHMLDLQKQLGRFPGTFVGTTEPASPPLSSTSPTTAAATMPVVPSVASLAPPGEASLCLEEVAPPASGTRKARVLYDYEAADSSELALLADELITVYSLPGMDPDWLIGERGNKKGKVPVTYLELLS
Sequence of UniProt P49756 (P49756 whole entry, looked up): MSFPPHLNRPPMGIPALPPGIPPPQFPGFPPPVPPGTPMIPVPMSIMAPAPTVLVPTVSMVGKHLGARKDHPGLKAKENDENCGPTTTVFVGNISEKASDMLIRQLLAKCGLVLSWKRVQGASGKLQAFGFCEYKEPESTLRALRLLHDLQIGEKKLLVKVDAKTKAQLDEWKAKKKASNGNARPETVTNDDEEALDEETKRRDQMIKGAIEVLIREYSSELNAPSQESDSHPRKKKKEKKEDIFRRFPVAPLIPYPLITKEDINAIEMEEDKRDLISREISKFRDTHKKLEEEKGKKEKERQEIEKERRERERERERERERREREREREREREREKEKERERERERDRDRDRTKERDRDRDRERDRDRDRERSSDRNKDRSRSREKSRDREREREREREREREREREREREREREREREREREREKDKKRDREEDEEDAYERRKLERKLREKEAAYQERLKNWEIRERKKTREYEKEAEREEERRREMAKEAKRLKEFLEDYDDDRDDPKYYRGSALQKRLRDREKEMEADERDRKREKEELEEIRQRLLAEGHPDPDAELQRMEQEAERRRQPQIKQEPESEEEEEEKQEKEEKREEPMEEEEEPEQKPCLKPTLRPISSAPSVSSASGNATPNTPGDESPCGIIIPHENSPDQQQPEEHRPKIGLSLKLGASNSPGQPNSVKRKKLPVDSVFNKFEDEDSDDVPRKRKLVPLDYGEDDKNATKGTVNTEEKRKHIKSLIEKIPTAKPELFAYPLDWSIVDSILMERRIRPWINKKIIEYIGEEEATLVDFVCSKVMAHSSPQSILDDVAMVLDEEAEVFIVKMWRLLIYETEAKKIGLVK
Sequence of UniProt Q8WWV3 (Q8WWV3 whole entry, looked up): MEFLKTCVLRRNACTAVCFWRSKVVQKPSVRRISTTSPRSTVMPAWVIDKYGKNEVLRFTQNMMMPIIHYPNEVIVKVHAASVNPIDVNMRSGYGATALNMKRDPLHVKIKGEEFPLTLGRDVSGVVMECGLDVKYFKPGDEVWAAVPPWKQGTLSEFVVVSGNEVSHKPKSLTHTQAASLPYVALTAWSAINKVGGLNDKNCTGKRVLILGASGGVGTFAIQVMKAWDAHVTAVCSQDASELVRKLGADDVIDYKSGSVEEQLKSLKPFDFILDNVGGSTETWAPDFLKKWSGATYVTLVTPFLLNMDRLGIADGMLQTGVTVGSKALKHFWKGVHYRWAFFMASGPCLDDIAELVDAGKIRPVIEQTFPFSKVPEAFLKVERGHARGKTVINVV
Sequence of UniProt Q6NUM9 (Q6NUM9 whole entry, looked up): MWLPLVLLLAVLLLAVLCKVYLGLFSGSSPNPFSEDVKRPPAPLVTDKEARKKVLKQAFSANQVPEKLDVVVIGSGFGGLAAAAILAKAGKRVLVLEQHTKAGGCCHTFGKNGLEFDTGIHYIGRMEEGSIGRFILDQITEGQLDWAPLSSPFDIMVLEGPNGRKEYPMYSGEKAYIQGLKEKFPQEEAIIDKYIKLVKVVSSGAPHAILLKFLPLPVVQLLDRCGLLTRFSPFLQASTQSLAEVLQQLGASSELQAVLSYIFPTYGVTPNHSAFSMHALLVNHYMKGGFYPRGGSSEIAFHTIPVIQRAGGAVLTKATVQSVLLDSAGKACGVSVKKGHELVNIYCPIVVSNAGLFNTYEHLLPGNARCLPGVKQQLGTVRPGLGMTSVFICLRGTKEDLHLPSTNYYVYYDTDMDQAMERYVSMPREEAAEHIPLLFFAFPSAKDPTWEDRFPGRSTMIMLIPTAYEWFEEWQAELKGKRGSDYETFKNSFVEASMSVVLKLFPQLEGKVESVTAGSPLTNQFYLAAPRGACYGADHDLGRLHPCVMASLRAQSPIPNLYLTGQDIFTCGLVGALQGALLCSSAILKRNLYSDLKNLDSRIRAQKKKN
Sequence of UniProt Q06609 (Q06609 whole entry, looked up): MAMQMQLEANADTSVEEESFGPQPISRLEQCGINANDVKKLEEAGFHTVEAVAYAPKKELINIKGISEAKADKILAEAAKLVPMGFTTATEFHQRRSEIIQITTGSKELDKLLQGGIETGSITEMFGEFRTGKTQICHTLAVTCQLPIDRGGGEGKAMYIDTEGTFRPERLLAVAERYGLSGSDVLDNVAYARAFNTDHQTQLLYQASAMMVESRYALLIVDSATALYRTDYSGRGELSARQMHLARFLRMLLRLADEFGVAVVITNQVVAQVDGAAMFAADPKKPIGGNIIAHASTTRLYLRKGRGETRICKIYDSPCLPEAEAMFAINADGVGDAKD
With ROCK2 (UniProt O75116) the log2 fold change was 0.034 (inactive). SCCPDH (UniProt Q8NBX0) was tested, and the log2 fold change was -0.032 (inactive). RB1 (UniProt P06400) was tested, and the log2 fold change was 0.032 (inactive). RAB3IL1 (UniProt Q8TBN0) was tested, and the log2 fold change was 0.057 (inactive). For SDCBP (UniProt O00560), the log2 fold change was 0.181 (inactive). With RTN4IP1 (UniProt Q8WWV3) the log2 fold change was -0.009 (inactive). SGPL1 (UniProt O95470) was tested, and the log2 fold change was 0.002 (inactive). With RPS14 (UniProt P62263) the log2 fold change was 0.003 (inactive). For RAD51 (UniProt Q06609), the log2 fold change was 0.048 (inactive). With SH3GLB2 (UniProt Q9NR46) the log2 fold change was 0.066 (inactive). For RPS5 (UniProt P46782), the log2 fold change was -0.019 (inactive). In the case of RAD50 isoform 2 (UniProt Q92878), the log2 fold change is reported as -0.014 (inactive). RPS13 (UniProt P62277) was tested, and the log2 fold change was 0.137 (inactive). With RHOA (UniProt P61586) the log2 fold change was -0.07 (inactive). In the case of SLC12A9 (UniProt Q9BXP2), the log2 fold change is reported as 0.033 (inactive). SCG3 (UniProt Q8WXD2) was tested, and the log2 fold change was 0.038 (inactive). With RSF1 (UniProt Q96T23) the log2 fold change was -0.058 (inactive). With RPS3 (UniProt P23396) the log2 fold change was 0.016 (inactive). For RPS6KA1 isoform 2 (UniProt Q15418), the log2 fold change was 0.059 (inactive). In the case of RRAGC (UniProt Q9HB90), the log2 fold change is reported as 0.068 (inactive). In the case of SERINC3 (UniProt Q13530), the log2 fold change is reported as 0.17 (inactive). For RBM25 (UniProt P49756), the log2 fold change was 0.057 (inactive). With SKP1 (UniProt P63208) the log2 fold change was -0.069 (inactive). RARS (UniProt P54136) was tested, and the log2 fold change was 0.096 (inactive). RDH11 (UniProt Q8TC12) was tested, and the log2 fold change was 0.117 (inactive). With RPS15 (UniProt P62841) the log2 fold change was 0.11 (inactive). With RPS18 (UniProt P62269) the log2 fold change was 0.054 (inactive). For RETSAT (UniProt Q6NUM9), the log2 fold change was -0.007 (inactive). RMC1 (UniProt Q96DM3) was tested, and the log2 fold change was 0.011 (inactive). SAAL1 (UniProt Q96ER3) was tested, and the log2 fold change was 0.032 (inactive). With RPA1 (UniProt P27694) the log2 fold change was -0.027 (inactive). RAC1 (UniProt P63000) was tested, and the log2 fold change was -0.026 (inactive). For SDHC (UniProt Q99643), the log2 fold change was -0.286 (inactive). With SERPINA7 (UniProt P05543) the log2 fold change was 0.043 (inactive).
